B2AR arrestin = qHTS assay of beta-arrestin-biased ligands of beta2-adrenergic receptor | Potency, µM (highest dose often 46.1 µM), for inactives: top-dose activation, actives largely listed as activators | Beta-2 adrenergic receptor (Homo sapiens), P07550 | AID 492947, 2010 | hit rate 0.02% among 330,000 | beta-arrestin recruitment to beta2AR, cell-based reporter;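 note: potency is the fitted concentration of half-maximal effect; 0% = DMSO controls and full agonism = EC100 isoproterenol or metaproterenol; nearly all actives have a fitted effect of over 65% in size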
Target sequence (P07550 whole entry, looked up): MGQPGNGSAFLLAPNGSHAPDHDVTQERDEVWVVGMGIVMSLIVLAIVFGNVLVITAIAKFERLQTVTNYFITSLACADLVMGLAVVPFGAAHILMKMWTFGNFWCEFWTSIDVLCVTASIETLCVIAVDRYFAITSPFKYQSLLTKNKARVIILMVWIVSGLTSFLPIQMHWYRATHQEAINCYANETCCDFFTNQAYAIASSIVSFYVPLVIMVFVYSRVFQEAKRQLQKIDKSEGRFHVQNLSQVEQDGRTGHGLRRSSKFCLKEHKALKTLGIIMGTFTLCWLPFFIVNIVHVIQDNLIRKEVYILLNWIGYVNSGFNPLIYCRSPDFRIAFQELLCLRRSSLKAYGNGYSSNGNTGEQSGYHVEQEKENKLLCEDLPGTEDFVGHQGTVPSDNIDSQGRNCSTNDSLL
VP16 counter = VP16 counterscreen qHTS for inhibitors of ROR gamma transcriptional activity; Drosophila S2 Gal4-VP16 UAS-luciferase, luminescence, 20 h; Potency, µM (series often up to 53.6 µM), inactives show top-dose activity, negative = inhibition, hits mostly inhibitors; hit rate 3.5% among 310,000;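 note: Gal4-VP16 expression switched on by copper sulfate through the metallothionein promoter; potency is the fitted concentration of half-maximal effect; nearly all actives have a fitted effect of over 50% in size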
ELG1 DNA repair = qHTS screen for small molecules that inhibit ELG1-dependent DNA repair in human embryonic kidney (HEK293T) cells expressing luciferase-tagged ELG1. HEK293T ELG1-luciferase reporter, luminescence, 16 h; DNA damage induced by 5-fluorouridine. Potency, µM (doses to about 46.1 µM), for inactives: at the top dose activity change, negative = inhibition, hits mostly inhibitors. hit rate 2.3% among 330,000; note: potency is the fitted concentration of half-maximal effect; nearly all actives have a fitted effect of over 55% in size
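HEK293T cells expressing luciferase-tagged ELG1 (2,000/well) received 5-Fluorouridine plus compound or DMSO for 16 hr at 37 °C. Luciferase was read by ONE-Glo luminescence after 30 min at room temperature.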
TSHR antag = Antagonists of the Thyroid Stimulating Hormone Receptor: HTS campaign; Thyrotropin receptor (Homo sapiens), P16473; TSHR-expressing cells, TSH-stimulated cAMP HTRF, 2 h; stronger effect = lower value; activity change, negative = inhibition, % at 11.5 µM; hit rate 0.2% among 330,000; AID 504810, 2011;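 active = activity change below a set negative limit, meaning inhibition stronger than a set level, cut at about -70% in these data; inconclusive = activity change between two set negative limits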
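TSHR-expressing cells were treated with compounds, then stimulated with TSH at EC80 (4nM final) for 2 hours at 37 deg C. Cellular cAMP was measured by HTRF competition between lysate cAMP and cAMP-d2 for a cryptate-labelled anti-cAMP antibody.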
RORg inh = qHTS for inhibitors of ROR gamma transcriptional activity; Potency, µM (highest dose often 53.6 µM), without a hit: top-dose activity change, negative = inhibition, most hits filed as inhibitors; Nuclear receptor ROR-gamma (Mus musculus), P51450; hit rate 5.4% among 310,000; AID 2551, 2010; Drosophila S2 Gal4-RORgamma UAS-luciferase reporter, 20 h; note: potency is the fitted concentration of half-maximal effect; nearly all actives have a fitted effect of over 60% in size
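A Gal4/UAS one-hybrid system in insect cells: metallothionein-promoter Gal4–ROR gamma fusion plus Photinus luciferase reporter. Copper sulfate 700 uM final, 20 hr ambient incubation, luminescent detection after 10 min with reagent.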
ELG1 FLuc counter = qHTS screen for small molecules that inhibit ELG1-dependent DNA repair: Hit Confirmation in Cell-Based Luciferin Assay | Potency, µM (top dose mostly 46.1 µM), inactives show top-dose activity change, negative = inhibition, actives largely listed as inhibitors | shares compounds with ELG1 DNA repair | hit rate 3% among 350 | cell-free firefly luciferase luminescence counter-screen, ViewLux; note: potency is the fitted concentration of half-maximal effect
ELG1-Luc inh = HTS assay for small molecules that inhibit ELG1-dependent DNA repair in human embryonic kidney (HEK293T) cells expressing luciferase-tagged ELG1: Hit Confirmation; shares compounds with ELG1 DNA repair; HEK293T ELG1-luciferase levels, luminescence; cells co-treated with 5-fluorouridine; Potency, µM (doses to about 46.1 µM), for the others: at the top dose activity change, negative = inhibition, actives largely listed as inhibitors; hit rate 68% among 670; note: potency is the fitted concentration of half-maximal effect; nearly all actives have a fitted effect of over 55% in size
ELG1 MMS Luc = confirmation of human ELG1 repair inhibitors, MMS stimulated | shares compounds with ELG1 DNA repair | HEK293T luciferase-tagged ELG1 level, MMS stimulated | Potency, µM (doses to about 46.1 µM), inactives show top-dose activity change, negative = inhibition, most hits filed as inhibitors | hit rate 53% among 670 | AID 624249; note: potency is the fitted concentration of half-maximal effect; nearly all actives have a fitted effect of over 60% in size
ELG1 5FU viab = qHTS screen for small molecules that inhibit ELG1-dependent DNA repair: Hit Confirmation with 5FU Viability. cell viability with 5-FU, ELG1-dependent repair. AID 624250, 2012. 670 tested, under 10 active. Potency, µM (series often up to 46.1 µM), for inactives: at the highest dose activity change, negative = viability loss, usual class: cytotoxic. shares compounds with ELG1 DNA repair;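 note: ELG1-luc HEK293T cells cotreated with 5-fluorouridine at 10 µM final; potency is the fitted concentration of half-maximal effect; viability measured 16 h after compound addition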
ELG1 MMS viab = qHTS screen for small molecules that inhibit ELG1-dependent DNA repair: Hit Confirmation with MMS Viability | shares compounds with ELG1 DNA repair | Cell viability with MMS, ELG1-dependent DNA repair | Potency, µM (highest dose often 46.1 µM), for inactives: top-dose activity change, negative = viability loss, actives largely listed as cytotoxic | hit rate 33% among 670 | AID 624251, 2012;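 note: ELG1-luc HEK293T cells co-treated with 10 µM MMS; potency is the fitted concentration of half-maximal effect; viability read 16 h after compound addition; nearly all actives have a fitted effect of over 60% in size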
ELG1 unstim viab = qHTS screen for small molecules that inhibit ELG1-dependent DNA repair: Hit Confirmation with Unstimulated Viability Assay; shares compounds with ELG1 DNA repair; cell viability counter-screen, unstimulated, luminescence; Potency, µM (series often up to 45.9 µM), inactives show at the highest dose activity change, negative = loss of viability, usual class: cytotoxic; hit rate 8% among 900; AID 624252, 2012;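 note: potency is the fitted concentration of half-maximal effect; compound exposure lasted 16 hours before reading; nearly all actives have a fitted effect of over 55% in size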
FLuc enzyme = qHTS screen for small molecules that inhibit ELG1-dependent DNA repair: Hit Confirmation in Biochemical Luciferin Assay; Potency, µM (series often up to 57.5 µM), without a hit: top-dose activity, negative = inhibition, hits mostly inhibitors; purified firefly luciferase, luminescence counter-screen; shares compounds with ELG1 DNA repair; hit rate 10% among 350; note: potency is the fitted concentration of half-maximal effect
* marks the source's active call; other numbers are inactive results; ? = inconclusive; . = no result given. In the library only some 7.5% were active in any assay of this set; here they are far more common. Unless noted, calls come from the whole dose curve; as a rule, active = well fitted curve in the direction sought with a large enough effect; inconclusive = small, poorly fitted or top-dose-only effect, or another doubt; inactive = no such curve, though single readings can be large; an effect the other way counts as inactive or inconclusive. Unless noted, % is set by controls: 0 for no effect and ±100 for the full control effect.

SMILES	B2AR arrestin	VP16 counter	ELG1 DNA repair	TSHR antag	RORg inh	ELG1 FLuc counter	ELG1-Luc inh	ELG1 MMS Luc	ELG1 5FU viab	ELG1 MMS viab	ELG1 unstim viab	FLuc enzyme
CNc1ccc2oc(C[C@H]3O[C@]4(CC[C@H]3C)O[C@H]([C@H](C)C(=O)c3ccc[nH]3)[C@H](C)C[C@H]4C)nc2c1C(=O)O	.	-61.9%	.	.	?	.	.	.	.	.	.	.
C=C1C(=O)O[C@@H]2C[C@@H](C)[C@@H]3C=CC(=O)[C@@]3(C)[C@@H](O)[C@H]12	-0.5%	3.16µM*	4.11µM*	4.4	3.16µM*	?	?	0.0045µM*	?	0.0056µM*	2.81µM*	7.31µM*
CCN(C[C@H]1N[C@@](CC)(C(=O)OC)[C@H]2C(=O)N(Cc3ccccc3)C(=O)[C@@H]12)S(=O)(=O)c1ccc(OC)cc1	-0.8%	.	?	-7.9	.	.	.	.	.	.	.	.
O=C(N/N=C/c1c(O)n(CCc2ccccc2)c(=O)[nH]c1=O)c1ccncc1	-0.1%	-5.3%	2.0%	16.8	17.1%	.	.	.	.	.	.	.
C[C@@H]1O[C@@H](O[C@H]2C[C@@H](O)[C@]3(CO)[C@H]4[C@H](O)C[C@]5(C)[C@@H](C6COC(=O)C6)CC[C@]5(O)[C@@H]4CC[C@]3(O)C2)[C@H](O)[C@H](O)[C@H]1O (some centres not stated)	-0.5%	-4.2%	1.46µM*	?	-7.0%	?	2.5µM*	1.58µM*	?	3.15µM*	?	3.0%
CCC1OC2(C)C(O)C(/C=C/C=C/C=C/c3oc(=O)cc(OC)c3C)OC1(C)C2OC(C)=O (configuration not stated)	.	.	.	.	0.0398µM*	?	2.23µM*	0.199µM*	-0.5%	0.158µM*	?	-9.5%
CC(C)OC(=O)C(O)(c1ccc(Cl)cc1)c1ccc(Cl)cc1	.	-3.3%	.	.	-26.2%	.	.	.	.	.	.	.
C=CC(=O)OCC(C)C	.	-15.4%	.	.	-4.8%	.	.	.	.	.	.	.
CC1(C)C(C(Cl)Cl)C2(Cl)C(Cl)C(Cl)C1(Cl)C2(Cl)Cl (configuration not stated)	.	-3.6%	.	.	-16.4%	.	.	.	.	.	.	.
CC(=O)OC[C@]12CCC(C)=C[C@H]1O[C@@H]1[C@H](O)[C@@H](OC(C)=O)[C@@]2(C)[C@]12CO2	-0.4%	0.0016µM*	0.0183µM*	2.0	0.0316µM*	?	0.0281µM*	0.0177µM*	-0.2%	0.0445µM*	?	-5.2%
c1cc2cc(c1)C[n+]1ccc(c3ccccc31)NCc1ccc(cc1)CNc1cc[n+](c3ccccc13)C2	.	-19.0%	.	.	0.2%	.	.	.	.	.	.	.
COc1ccc(C(Nc2ccccc2)P(=O)(Oc2ccccc2)Oc2ccccc2)cc1 (configuration not stated)	-0.1%	?	?	23.7	29.6%	21.5%	7.06µM*	?	?	?	?	0.5%
CC(=NCc1ccc2c(c1)OCO2)c1c(O)n(C)c(=O)n(C)c1=O	-0.1%	-2.8%	?	9.5	14.9%	.	.	.	.	.	.	.
CC(=O)c1c(C)n(C2CCCCC2)c2ccc(O)cc12	0.0%	-26.5%	?	-9.2	?	.	1.25µM*	?	1.3%	8.9%	?	.
COc1ccc(-n2c(O)c(/C(C)=N/N3CCCCCC3)c(=O)[nH]c2=O)cc1	-0.8%	1.3%	0.9%	1.7	34.6%	.	.	.	.	.	.	.
COC(=O)[C@@H]1C[C@H](OC(C)=O)C(=O)[C@H]2[C@@]1(C)CC[C@H]1C(=O)O[C@H](c3ccoc3)C[C@]21C	.	-19.6%	.	.	24.0%	.	.	.	.	.	.	.
